Tests used:
Assay in all cases: PBM binding z-score (relative to random genomic background probes); higher = stronger binding; sequences stand for … in GC…GCGATTGACAGCGTAGAATGAAGG
[1] = system: FXR:RXRa (NR concentration 270 nM, RXRa partner concentration 90 nM)
Method in brief: (§1)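 Scanned fluorescence from custom Agilent 4×180K protein-binding microarrays was regression-normalized. Binding z-scores use random background probes as reference. Ligand-free nuclear receptor dimers were incubated on the arrays for 1 h and detected with antibodies against each partner (one per run).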

[2] = system: LXRa:RXRa (NR concentration 270 nM, RXRa partner concentration 90 nM)
Method in brief: as §1

[3] = system: LXRa homodimer (NR concentration 270 nM)
Method in brief: as §1

[4] = system: LXRb:RXRa (NR concentration 270 nM, RXRa partner concentration 90 nM)
Method in brief: as §1

[5] = system: LXRb homodimer (NR concentration 270 nM)
Method in brief: as §1

[6] = system: PPARa:RXRa (NR concentration 270 nM, RXRa partner concentration 90 nM)
Method in brief: as §1

[7] = system: PPARg:RXRa (NR concentration 180 nM, RXRa partner concentration 90 nM)
Method in brief: as §1

[8] = system: PPARg:RXRa 270nM:90nM, anti-RXR (NR concentration 270 nM, RXRa partner concentration 90 nM)
Method in brief: as §1

[9] = system: PPARg:RXRa 30nM:10nM, anti-RXR (NR concentration 30 nM, RXRa partner concentration 10 nM)
Method in brief: as §1

[10] = system: PPARg:RXRa 90nM:30nM, anti-RXR (NR concentration 90 nM, RXRa partner concentration 30 nM)
Method in brief: as §1

[11] = system: PPARg:RXRa DBDmut IVT, anti-RXR (DBD mutation: RXRa K156A/R161A, NR concentration 270 nM, RXRa partner concentration 90 nM)
Method in brief: as §1

[12] = system: PPARg:RXRa IVT, anti-PPARg (NR concentration 270 nM, RXRa partner concentration 90 nM)
Method in brief: as §1

[13] = system: PPARg DBDmut:RXRa IVT, anti-PPARg (DBD mutation: PPARg1 K132A/R137A, NR concentration 270 nM, RXRa partner concentration 90 nM)
Method in brief: as §1

[14] = system: PPARg DBDmut IVT, anti-PPARg (DBD mutation: PPARg1 K132A/R137A, NR concentration 270 nM)
Method in brief: as §1

[15] = system: PPARg homodimer (NR concentration 180 nM)
Method in brief: as §1

[16] = system: PXR:RXRa (NR concentration 270 nM, RXRa partner concentration 90 nM)
Method in brief: as §1

[17] = system: PXR homodimer (NR concentration 270 nM)
Method in brief: as §1

[18] = system: RARa:RXR (NR concentration 270 nM, RXRa partner concentration 90 nM)
Method in brief: as §1

[19] = system: RARa homodimer (NR concentration 270 nM)
Method in brief: as §1

[20] = system: RARb:RXRa (NR concentration 270 nM, RXRa partner concentration 90 nM)
Method in brief: as §1

Sequence	PBM binding z-score [1]	PBM binding z-score [2]	PBM binding z-score [3]	PBM binding z-score [4]	PBM binding z-score [5]	PBM binding z-score [6]	PBM binding z-score [7]	PBM binding z-score [8]	PBM binding z-score [9]	PBM binding z-score [10]	PBM binding z-score [11]	PBM binding z-score [12]	PBM binding z-score [13]	PBM binding z-score [14]	PBM binding z-score [15]	PBM binding z-score [16]	PBM binding z-score [17]	PBM binding z-score [18]	PBM binding z-score [19]	PBM binding z-score [20]
CCTAGTTGGTCAGGAGGTCACAAACCGGATATGA	3.32	2.85	1.66	3.16	0.659	3.98	3.09	3.7	1.19	2.73	1.35	3.19	0.681	-0.00546	3.21	3.77	1.38	4.45	2.04	3.37
ATCGAAAGGTCGAAGGTCAGTATACCCACCCGAA	5.6	4.68	1.05	4.53	0.966	5.61	6.96	6.43	3.83	5.97	0.724	3.24	0.938	0.568	2.47	5.13	0.812		1.68	4.54
ACTAGCAGGCCAAGGGTGACTCAAGATTAGTCCG	-0.498	-0.205	-0.435	-0.119	-1	2.13	4.45	5.29	3.6	5.35	0.931	1.84	-0.0543	-0.633	-0.412	-0.0749	-0.354	0.264	-0.894	0.8
CAAACTAGGTCACAGAGGTCGAAGTCCGTGCGTA	4.92	4.23	1.74	3.62	0.575	5.48	9	6.93	5.15	7.32	8.27	8.42	2.27	0.791	2.22	4.41	3.65		0.511	4.35
CGTCCAAGGTCAGATAGGTCAGTGAATGCCGAGT	5.44	3.81	1.77	3.45	0.397	4.33	2.66	3.09	0.662	1.9	1.9	2.41	-0.168	0.165	2.95	4.33	4.32		1.22	5.1
CGTCAAAGTTCAACTAATGTAACGTAAAGCACGC	7.05	6.09	4.93	4.21	2.34	4.77	4.72	5.26	2.95	4.56	0.546	1.56	0.963	2.3	3.42	4.97	5.1		2.42	5.23
CCTACAGGGCCAAAGGTCATTGATTCCAATGCTC	5.3	5.24	4.04	4.71	0.781	5.51	8.97	8.45	8.14	9.99	0.88	4.29	0.0481	-0.141	5.51	5.66	2.27		2.39	4.63
ATCGAAAGGTCGTGAGGTGTGTATACAGAAAGGC	5.39	4.05	0.0507	3.03	0.423	4.94	3.6	3.97	1.61	2.81	0.0315	2.26	1.54	0.468	2.59	3.12	-0.215		0.71	3.97
CCTACGGGGCCAAAGGTCATTGATTCCAATGCTC	5.67	5.59	4.4	5.16	0.715	6.04	11	9.49	8.43	11.1	1.49	5.33	-0.65	-0.159	5.46	6.24	2.59		2.51	4.72
CGTCCAAGGTCATACGAGGTCAGTGAAGACAGAT	7.86	7.57	5.5	6.63	1.78	5.87	5.57	5.9	2.88	4.6	3.46	4.63	1.25	0.789	5.5		9.7	6.69	2.69	5.43
AGAACGAGGGCAATGAGTTCATAGCACGGGTGGC	1.78	2.26	1.48	1.11	-0.445	2.83	2.16	1.57	0.0417	0.912	3.4	3.12	0.564	0.148	0.482		15.2	2.56	0.017	2.79
GGAACGAGGGCATTCGAGTTGATAGCATGGCGAT	1.35	1.46	-0.481	-0.0953	-0.345	1.38	0.867	0.479	-0.23	-0.0469	2.91	2.18	-0.045	0.402	-0.267		1.45	0.423	-0.292	1.73
TAGCCTAGGTCACGGGCCAGTATACCACGCGAAC	5.68	4.12	0.223	3.33	-0.137	5.41	5.67	4.7	1.91	3.23	2.44	5.21	0.69	0.437	1.4	2.28	-0.694		0.351	4.59
TTACAAAGGTGAAAGGTCGTTGATGCACGCCTTG	5.91	4.66	0.507	4.08	-0.0513	6.21	9.23	8.27	8.34	8.62	3.36	5.57	1.51	1.12	2.94	5.11	0.77		0.833	4.25
TTACCAAGGTCAGCTGAGGTCGTTGATCCAACTC	6.04	5.5	2.43	4.31	0.419	4.83	3.85	4.1	1.27	2.92	2.24	3.75	0.41	0.114	1.8		3.87	4.4	0.314	5.06
CGGCCAAGGTCAAAGGTCAGTGAAGAGATGACGG	8.62	7.07	2.81	6.59	1.33	7.11	10.8	8.98	8.13	9.65	3.94	5.66	0.246	-0.114	7.63	7.3	1.98		4.91	6.06
TCTCGGAGGACACGAAAGGTCAGAACTCGACATC	2.77	3.63	3.3	3.19	0.189	3.29	1.1	2.1	2.51	2.07	1.63	1.22	-0.541	-0.269	3.91	4.08	0.978		2	3.83
CGTCCAAGGTCAATGCTAGGTCACTGAAAGCATT	6.84	5.66	3.98	4.6	0.791	5.16	4.37	5.11	1.68	3.62	3.52	4.42	0.503	0.266	8.59	5.45	2.08		2.19	5.33
CTCCAAAGGTCGGTTGAGGTGAGTATACGGATAA	2.49	1.93	-0.152	1.71	-0.00126	2.95	1.01	1.64	0.12	0.875	0.32	1.01	0.267	-0.816	1.53		0.251	2.58	-0.204	3.18
CGTCAACGTTCAACTAAGGTAACGTAAAGCACGC	0.828	0.246	0.102	0.277	0.346	0.566	0.682	0.178	-0.166	-0.0957	-0.0681	0.225	0.181	-0.155	0.349		-0.0969	2.07	0.331	0.991
CAATCTAGGTCACGAAAGGTCAAAGTCGAATGAC	7.83	8.36	8	7.57	3.05	6.84	10.7	8.68	7.62	9.02	8.53	9.13	5.67	4	6.67	7.2	3.37		4.3	5.76
ATACCAAGGTTATCGTGAGGTCGTTGATACTAAC	3.14	4.42	2.28	2.93	0.533	2.77	1.24	1.56	0.633	1.07	0.718	1.31	1.06	0.559	1.6	4.73	2.85		1.45	2.47
CCGACTGGGGCAAAGGTTACCACACTCAGTACGA	1.86	1.89	0.137	2.27	-0.702	5.83	10.7	8.79	8.43	9.24	4.8	5.98	0.442	0.282	1.18	2.44	-0.0158		0.0195	2.54
CTCGAAAGGTCGAGCTCAGGTGAGTATACCAAAC	5	3.57	-0.0751	3.02	-0.142	4.73	2.39	3.54	1.14	2.04	0.787	1.71	1.15	0.22	2.06	2.86	-0.325		0.256	4.2
CGTCCAAGGTAAGAGAGGTCAGTGAATGCCGAGT	1.6	2.42	1.66	1.72	-0.936	2.53	0.401	1.2	-0.312	0.249	0.589	0.75	-1.12	-1.45	1.77		1.61	3.12	0.562	
TAGCCTAGGTCATTCAGGGGTCAGTATAGAAAGC	5.8	5.2	3.94	5.72	2.32	5.18	4.13	4.56	1.78	3.3	2.45	3.97	1.25	0.527	9.82	5.72	1.35		2.26	4.81
TAGCCTAGGTCATTCAGGGGCCAGAATAGAAAGC	4.69	3.94	0.569	3.21	1.34	3.9	2.33	2.29	0.331	1.44	1.69	2.95	-0.139	0.318	1.44	2.48	0.043		-0.355	4
CCTAGTTGGTCAGGAGGTCACATACCGGATATGA	3.32	3.13	1.66	3.16	0.594	3.7	3.11	3.14	1.32	2.95	1.64	3.39	0.476	0.388	2.7		1.16	3.9	2.01	3.37
CCAGAAAGGTGAAAGGTAACTCAGTCTGGTACGC	2.31	2.14	-0.21	2.12	-0.446	5.13	6.55	6.26	4.77	6.27	4.19	4.68	0.791	0.428	1.51	2.26	0.172		0.674	3.3
ATATGTAGGTAACATCCGGGTCATTCAGGCTATG	1.82	2.79	0.798	2.48	0.596	4.36	5.15	4.17	1.8	3.15	6.71	7.04	2.61	1.59	1.75	3.14	2.16		0.771	1.66

Reference: the supplement of paper PMC6555819
